Laboratory results: the supplement of paper PMC10849652
Of roughly 7,900 targets only a part is listed; those with a hit were picked by preference. About 0.6% of all pairs of compound and target were hits.

What was measured:
Test in all cases: log2 fold change, soluble protein after heating vs DMSO (PISA); higher = thermal stabilisation; K562 cells, 10 uM, 30 min; active = over 0.2 and 3.5 SD of the protein, either way, in both replicates (recomputed)
[1] = compound: COC1=CC=C(C=C1)CN2C=CC3=C2C=C(C=C3)C(=O)NO
Procedure, shortened: (§1)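 For each measurement, 10 μM compound was applied for 30 min to K562 cells at 2×10^6 cells/mL. Aliquots were heated for 3 min across 48°C-58°C, pooled, and extracted in PBS with 0.5% NP-40 at 4°C; the supernatant after 21,000xg for 90 min was soluble protein. This was quantified by TMTpro 16plex LC-MS/MS with channel sums equalised, and thermal stability was reported relative to control samples from duplicates, on a log2 fold-change scale.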

[2] = compound: CON(C)C(=O)N1N=C(c2cc(F)ccc2F)S[C@@]1(CCCN)c1ccccc1 [filanesib]
Procedure, shortened: as §1

[3] = compound: CO[C@H]1C[C@@H]2CC[C@@H](C)[C@@](O)(O2)C(=O)C(=O)N2CCCC[C@H]2C(=O)O[C@H]([C@H](C)C[C@@H]2CC[C@H](n3cnnn3)[C@H](OC)C2)CC(=O)[C@H](C)/C=C(\C)[C@@H](O)[C@@H](OC)C(=O)[C@H](C)C[C@H](C)/C=C/C=C/C=C/1C [zotarolimus]
Procedure, shortened: as §1

[4] = compound: COc1cc(C(=O)O)ccc1NC(=O)[C@@H]1N[C@@H](CC(C)(C)C)[C@](C#N)(c2ccc(Cl)cc2F)[C@H]1c1cccc(Cl)c1F [idasanutlin]
Procedure, shortened: as §1

[5] = compound: COc1cc(Nc2ncc3c(n2)-c2ccc(Cl)cc2C(c2c(F)cccc2OC)=NC3)ccc1C(=O)O [alisertib]
Procedure, shortened: as §1

[6] = compound: COc1cc2nc(-c3cc(F)ccc3O)nc(N[C@@H]3CNC[C@H]3C(C)(C)O)c2cc1OC
Procedure, shortened: as §1

[7] = compound: COc1cc2ncnc(Nc3ccc(F)c(Cl)c3)c2cc1OCCCN1CCOCC1 [gefitinib]
Procedure, shortened: as §1

[8] = compound: COc1cccc2cc(-c3nc([C@H]4CC[C@H](C(=O)O)CC4)n4ncnc(N)c34)[nH]c12
Procedure, shortened: as §1

[9] = compound: CS(=O)(=O)CCNCc1ccc(-c2ccc3ncnc(Nc4ccc(OCc5cccc(F)c5)c(Cl)c4)c3c2)o1 [lapatinib]
Procedure, shortened: as §1

[10] = compound: CS(=O)(=O)N1CCN(Cc2cc3nc(-c4cccc5[nH]ncc45)nc(N4CCOCC4)c3s2)CC1 [pictilisib]
Procedure, shortened: as §1

Measured: log2 fold change

CDK6 (UniProt Q00534)
inactive: [1] -0.012 | [2] 0.037 | [3] 0.021 | [4] -0.06 | [5] -0.051 | [6] 0.036 | [7] 0 | [8] -0.012 | [9] -0.019 | [10] 0.015

CPSF3 (UniProt Q9UKF6)
inactive: [1] -0.063 | [2] 0.033 | [3] 0.011 | [4] -0.007 | [5] -0.067 | [6] -0.021 | [7] 0 | [8] -0.012 | [9] 0.009 | [10] -0.025

COCH (UniProt O43405)
inactive: [1] -0.018 | [2] 0.024 | [3] -0.018 | [4] 0.077 | [5] -0.063 | [6] -0.144 | [7] 0.131 | [8] -0.078 | [9] 0.049 | [10] 0.001

CCAR2 isoform 2 (UniProt Q8N163)
Chain of UniProt Q8N163 (Q8N163 whole entry, looked up): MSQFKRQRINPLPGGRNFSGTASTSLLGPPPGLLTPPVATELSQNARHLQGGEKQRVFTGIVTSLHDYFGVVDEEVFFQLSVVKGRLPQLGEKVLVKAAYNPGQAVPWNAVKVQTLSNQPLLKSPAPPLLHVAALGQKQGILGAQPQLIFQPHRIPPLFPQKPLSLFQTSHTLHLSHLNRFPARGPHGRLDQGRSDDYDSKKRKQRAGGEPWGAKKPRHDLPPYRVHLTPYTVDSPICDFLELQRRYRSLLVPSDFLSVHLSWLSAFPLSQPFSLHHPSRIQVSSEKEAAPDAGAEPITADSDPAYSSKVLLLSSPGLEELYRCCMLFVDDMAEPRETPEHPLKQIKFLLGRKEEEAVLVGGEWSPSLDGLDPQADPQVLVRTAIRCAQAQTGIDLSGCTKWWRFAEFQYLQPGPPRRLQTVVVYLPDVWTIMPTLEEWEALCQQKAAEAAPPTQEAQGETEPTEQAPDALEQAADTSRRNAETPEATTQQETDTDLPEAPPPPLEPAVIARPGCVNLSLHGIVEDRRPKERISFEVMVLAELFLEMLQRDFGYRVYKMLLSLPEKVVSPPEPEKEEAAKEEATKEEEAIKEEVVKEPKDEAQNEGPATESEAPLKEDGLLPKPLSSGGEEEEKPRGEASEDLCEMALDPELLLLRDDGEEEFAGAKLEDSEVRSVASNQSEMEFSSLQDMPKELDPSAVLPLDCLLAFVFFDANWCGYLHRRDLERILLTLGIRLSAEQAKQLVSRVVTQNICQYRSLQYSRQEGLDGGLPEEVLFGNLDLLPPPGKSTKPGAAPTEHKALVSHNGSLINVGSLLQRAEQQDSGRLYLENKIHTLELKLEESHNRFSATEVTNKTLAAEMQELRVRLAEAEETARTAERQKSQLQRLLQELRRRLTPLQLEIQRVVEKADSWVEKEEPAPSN
inactive: [1] -0.038 | [2] 0.024 | [3] 0.063 | [4] -0.065 | [5] -0.072 | [6] -0.187 | [7] -0.03 | [8] -0.042 | [9] 0.04 | [10] -0.034

COPS8 (UniProt Q99627)
inactive: [1] 0.006 | [2] 0.023 | [3] 0.045 | [4] -0.017 | [5] 0.042 | [6] -0.078 | [7] -0.028 | [8] 0.117 | [9] -0.01 | [10] -0.014

COASY isoform 2 (UniProt Q13057)
Chain of UniProt Q13057 (Q13057 whole entry, looked up): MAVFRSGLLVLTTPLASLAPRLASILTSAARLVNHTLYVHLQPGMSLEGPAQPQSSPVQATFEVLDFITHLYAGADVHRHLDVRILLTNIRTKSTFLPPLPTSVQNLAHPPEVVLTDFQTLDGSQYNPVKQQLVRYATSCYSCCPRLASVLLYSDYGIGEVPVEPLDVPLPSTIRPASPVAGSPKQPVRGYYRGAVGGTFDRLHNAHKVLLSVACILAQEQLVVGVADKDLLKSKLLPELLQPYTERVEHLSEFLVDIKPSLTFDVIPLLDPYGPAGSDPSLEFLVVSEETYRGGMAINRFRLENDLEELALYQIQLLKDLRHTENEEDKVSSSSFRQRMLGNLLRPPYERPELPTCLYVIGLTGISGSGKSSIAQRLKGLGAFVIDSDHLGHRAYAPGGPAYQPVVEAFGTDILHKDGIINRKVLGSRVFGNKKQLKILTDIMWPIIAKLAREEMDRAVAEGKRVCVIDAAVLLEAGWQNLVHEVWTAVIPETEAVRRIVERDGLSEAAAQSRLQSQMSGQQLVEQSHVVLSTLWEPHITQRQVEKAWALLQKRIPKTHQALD
inactive: [1] 0.034 | [2] -0.061 | [3] 0.024 | [4] -0.071 | [5] -0.038 | [6] 0.01 | [7] -0.038 | [8] 0.045 | [9] 0.043 | [10] 0.028

CDC42BPB (UniProt Q9Y5S2)
inactive: [1] -0.062 | [2] 0.147 | [3] 0.089 | [4] 0.062 | [5] -0.1 | [6] -0.371 | [7] -0.07 | [8] 0.071 | [9] -0.009 | [10] 0.025

CRKL (UniProt P46109)
inactive: [1] 0.006 | [2] 0.002 | [3] 0.007 | [4] 0.022 | [5] -0.036 | [6] 0.021 | [7] 0 | [8] 0.102 | [9] -0.012 | [10] 0.057

CAMKK2 (UniProt Q96RR4)
inactive: [1] -0.063 | [2] 0.085 | [3] -0.077 | [4] -0.091 | [5] -0.377 | [6] 0.12 | [7] 0.019 | [8] 0.015 | [9] 0.025 | [10] 0.035

CMTM3 (UniProt Q96MX0)
inactive: [1] -0.122 | [2] 0.105 | [3] -0.075 | [4] -0.045 | [5] -0.069 | [6] -0.018 | [7] 0.021 | [8] 0.035 | [9] -0.062 | [10] -0.091

CS (UniProt O75390)
Chain of UniProt O75390 (O75390 whole entry, looked up): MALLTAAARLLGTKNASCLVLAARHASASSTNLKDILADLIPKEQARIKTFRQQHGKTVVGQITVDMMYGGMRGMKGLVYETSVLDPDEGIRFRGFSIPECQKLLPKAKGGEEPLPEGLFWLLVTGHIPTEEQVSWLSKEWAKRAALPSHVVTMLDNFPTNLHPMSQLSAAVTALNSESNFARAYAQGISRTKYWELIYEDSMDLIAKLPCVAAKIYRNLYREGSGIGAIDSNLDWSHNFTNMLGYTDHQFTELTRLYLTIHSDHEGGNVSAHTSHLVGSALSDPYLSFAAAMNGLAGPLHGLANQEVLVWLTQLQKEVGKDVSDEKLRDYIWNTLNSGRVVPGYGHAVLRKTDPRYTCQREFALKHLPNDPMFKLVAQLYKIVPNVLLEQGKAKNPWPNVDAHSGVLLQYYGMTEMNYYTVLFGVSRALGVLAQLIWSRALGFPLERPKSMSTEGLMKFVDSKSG
inactive: [1] 0.012 | [2] -0.172 | [3] 0.011 | [4] -0.033 | [5] -0.013 | [6] -0.139 | [7] 0.041 | [8] 0.059 | [9] -0.027 | [10] 0.099

CDC26 (UniProt Q8NHZ8)
inactive: [1] -0.031 | [2] 0.085 | [3] -0.011 | [4] -0.053 | [5] -0.023 | [6] 0 | [7] 0.003 | [8] -0.017 | [9] -0.023 | [10] -0.125

CBX5 (UniProt P45973)
inactive: [1] 0.119 | [2] -0.046 | [3] 0.029 | [4] -0.014 | [5] -0.062 | [6] 0.003 | [7] 0.024 | [8] 0.022 | [9] 0.019 | [10] 0.106

C4orf33 (UniProt Q8N1A6)
inactive: [1] -0.055 | [2] 0.072 | [3] -0.009 | [4] -0.054 | [5] -0.17 | [6] -0.026 | [7] 0.029 | [8] 0.061 | [9] 0 | [10] 0.049

CHMP4C (UniProt Q96CF2)
inactive: [1] 0.163 | [2] 0.014 | [3] -0.028 | [4] -0.001 | [5] 0.037 | [6] 0.064 | [7] -0.014 | [8] 0.02 | [9] -0.027 | [10] -0.005

CNOT1 (UniProt A5YKK6)
Chain of UniProt A5YKK6 (A5YKK6 whole entry, looked up): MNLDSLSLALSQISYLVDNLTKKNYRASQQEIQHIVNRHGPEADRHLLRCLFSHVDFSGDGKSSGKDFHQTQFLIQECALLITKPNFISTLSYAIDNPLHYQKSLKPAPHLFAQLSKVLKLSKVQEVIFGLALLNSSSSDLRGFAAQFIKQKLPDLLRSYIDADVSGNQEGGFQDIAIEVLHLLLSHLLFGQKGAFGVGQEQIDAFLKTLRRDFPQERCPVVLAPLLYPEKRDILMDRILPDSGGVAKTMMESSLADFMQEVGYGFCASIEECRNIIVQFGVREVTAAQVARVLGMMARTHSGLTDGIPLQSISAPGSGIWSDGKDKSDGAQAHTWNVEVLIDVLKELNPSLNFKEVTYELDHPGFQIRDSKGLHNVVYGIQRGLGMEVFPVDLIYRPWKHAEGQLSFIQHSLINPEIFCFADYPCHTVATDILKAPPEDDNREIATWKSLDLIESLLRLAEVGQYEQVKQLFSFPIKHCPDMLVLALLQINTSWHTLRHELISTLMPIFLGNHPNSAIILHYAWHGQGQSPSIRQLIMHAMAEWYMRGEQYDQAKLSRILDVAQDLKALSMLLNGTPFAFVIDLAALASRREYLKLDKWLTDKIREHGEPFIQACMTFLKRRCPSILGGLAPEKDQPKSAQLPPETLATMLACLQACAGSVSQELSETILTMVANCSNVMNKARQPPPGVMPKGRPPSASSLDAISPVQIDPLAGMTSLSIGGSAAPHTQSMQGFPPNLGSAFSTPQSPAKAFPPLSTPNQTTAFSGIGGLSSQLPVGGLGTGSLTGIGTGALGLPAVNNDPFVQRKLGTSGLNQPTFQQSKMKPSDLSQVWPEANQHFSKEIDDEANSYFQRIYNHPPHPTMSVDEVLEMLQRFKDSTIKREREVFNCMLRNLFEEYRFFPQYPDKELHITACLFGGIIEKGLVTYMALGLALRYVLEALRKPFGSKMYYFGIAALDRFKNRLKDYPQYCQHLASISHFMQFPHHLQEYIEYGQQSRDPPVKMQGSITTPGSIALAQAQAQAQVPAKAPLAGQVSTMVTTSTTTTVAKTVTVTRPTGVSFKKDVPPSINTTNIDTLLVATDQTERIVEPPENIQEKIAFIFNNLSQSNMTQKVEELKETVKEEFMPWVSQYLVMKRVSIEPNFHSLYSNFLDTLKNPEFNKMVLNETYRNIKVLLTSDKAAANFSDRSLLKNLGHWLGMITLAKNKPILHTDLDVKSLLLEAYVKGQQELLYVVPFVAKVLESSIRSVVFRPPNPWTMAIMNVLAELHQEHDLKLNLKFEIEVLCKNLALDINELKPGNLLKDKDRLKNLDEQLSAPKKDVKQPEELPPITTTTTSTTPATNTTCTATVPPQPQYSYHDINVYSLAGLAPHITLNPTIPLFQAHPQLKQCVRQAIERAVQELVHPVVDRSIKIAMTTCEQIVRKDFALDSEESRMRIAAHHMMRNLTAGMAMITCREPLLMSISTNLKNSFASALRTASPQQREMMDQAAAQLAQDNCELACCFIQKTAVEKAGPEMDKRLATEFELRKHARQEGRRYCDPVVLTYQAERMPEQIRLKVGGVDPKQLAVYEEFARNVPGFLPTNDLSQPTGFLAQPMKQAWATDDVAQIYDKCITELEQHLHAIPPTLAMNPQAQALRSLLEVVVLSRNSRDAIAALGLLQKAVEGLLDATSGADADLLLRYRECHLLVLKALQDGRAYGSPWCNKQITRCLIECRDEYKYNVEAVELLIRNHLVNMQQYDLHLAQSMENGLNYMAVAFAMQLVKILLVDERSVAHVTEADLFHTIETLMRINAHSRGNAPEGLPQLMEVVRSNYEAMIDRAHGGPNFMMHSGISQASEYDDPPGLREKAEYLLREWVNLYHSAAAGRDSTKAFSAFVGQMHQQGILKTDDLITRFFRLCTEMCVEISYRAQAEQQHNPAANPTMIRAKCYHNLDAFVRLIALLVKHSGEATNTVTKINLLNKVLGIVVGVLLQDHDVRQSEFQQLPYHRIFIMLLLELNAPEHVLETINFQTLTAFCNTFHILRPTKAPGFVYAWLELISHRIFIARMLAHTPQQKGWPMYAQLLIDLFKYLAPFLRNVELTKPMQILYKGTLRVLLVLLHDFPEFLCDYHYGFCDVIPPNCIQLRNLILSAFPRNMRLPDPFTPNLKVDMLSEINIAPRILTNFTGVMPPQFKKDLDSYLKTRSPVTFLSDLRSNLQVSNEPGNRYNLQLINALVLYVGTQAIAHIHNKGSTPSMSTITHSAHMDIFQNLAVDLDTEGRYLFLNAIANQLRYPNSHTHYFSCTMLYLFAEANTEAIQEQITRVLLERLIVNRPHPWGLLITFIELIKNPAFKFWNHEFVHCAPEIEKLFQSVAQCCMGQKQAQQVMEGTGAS
inactive: [1] 0.002 | [2] -0.019 | [3] 0.02 | [4] -0.032 | [5] -0.022 | [6] 0.053 | [7] -0.021 | [8] -0.031 | [9] 0.02 | [10] -0.046

CPT1A (UniProt P50416)
inactive: [1] 0.073 | [2] 0.204 | [3] 0.118 | [4] 0.086 | [5] 0.235 | [6] 0.308 | [7] 0.028 | [8] -0.151 | [9] 0.1 | [10] 0.257

CDC42EP1 (UniProt Q00587)
Chain of UniProt Q00587 (Q00587 whole entry, looked up): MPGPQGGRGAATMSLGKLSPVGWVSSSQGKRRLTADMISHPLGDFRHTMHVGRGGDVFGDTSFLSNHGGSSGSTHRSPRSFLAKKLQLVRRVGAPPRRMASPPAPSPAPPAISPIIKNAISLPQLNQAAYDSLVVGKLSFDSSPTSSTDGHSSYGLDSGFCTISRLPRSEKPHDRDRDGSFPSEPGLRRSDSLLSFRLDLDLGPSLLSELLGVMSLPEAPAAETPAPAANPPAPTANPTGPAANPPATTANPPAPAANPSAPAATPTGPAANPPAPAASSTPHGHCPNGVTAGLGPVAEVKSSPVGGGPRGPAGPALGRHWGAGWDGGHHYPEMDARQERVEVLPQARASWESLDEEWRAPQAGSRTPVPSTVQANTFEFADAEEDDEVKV
inactive: [1] -0.139 | [2] -0.07 | [3] 0.014 | [4] 0 | [5] 0 | [7] 0.087 | [8] -0.057 | [9] -0.015 | [10] -0.143
active: [6] -0.492

CCAR1 (UniProt Q8IX12)
inactive: [1] 0.018 | [2] -0.105 | [3] 0.011 | [4] -0.041 | [5] -0.056 | [6] -0.02 | [7] 0.027 | [8] 0.014 | [9] 0.003 | [10] -0.072

CCNH (UniProt P51946)
inactive: [1] 0.043 | [2] 0.005 | [3] -0.044 | [4] 0.018 | [5] -0.011 | [6] 0.026 | [7] -0.03 | [8] -0.002 | [9] 0.023 | [10] 0.007

CCNT1 (UniProt O60563)
active: [6] -0.371
inactive: [1] -0.05 | [2] 0.13 | [3] 0.044 | [4] 0.109 | [5] -0.093 | [7] 0.021 | [8] -0.158 | [9] 0.098 | [10] -0.049

CAMSAP1 isoform 3 (UniProt Q5T5Y3)
inactive: [1] 0.011 | [2] -0.015 | [3] 0.045 | [4] 0.091 | [5] 0.039 | [6] 0.169 | [7] -0.034 | [8] 0.056 | [9] 0.095 | [10] 0.118

COPS4 (UniProt Q9BT78)
active: [1] 0.219
inactive: [2] -0.067 | [3] 0.032 | [4] -0.039 | [5] -0.054 | [6] -0.035 | [7] -0.007 | [8] 0.019 | [9] 0.025 | [10] -0.011

CD151 (UniProt P48509)
inactive: [1] -0.045 | [2] 0.108 | [3] -0.048 | [4] -0.12 | [5] 0.075 | [6] 0.111 | [7] 0.001 | [8] -0.024 | [9] 0.012 | [10] 0.116

CALCOCO2 isoform 4 (UniProt Q13137)
inactive: [1] -0.041 | [2] -0.166 | [3] -0.044 | [4] 0.014 | [5] 0 | [6] 0.018 | [7] -0.07 | [8] -0.08 | [9] 0 | [10] 0.031

CDK9 isoform 2 (UniProt P50750)
Chain of UniProt P50750 (P50750 whole entry, looked up): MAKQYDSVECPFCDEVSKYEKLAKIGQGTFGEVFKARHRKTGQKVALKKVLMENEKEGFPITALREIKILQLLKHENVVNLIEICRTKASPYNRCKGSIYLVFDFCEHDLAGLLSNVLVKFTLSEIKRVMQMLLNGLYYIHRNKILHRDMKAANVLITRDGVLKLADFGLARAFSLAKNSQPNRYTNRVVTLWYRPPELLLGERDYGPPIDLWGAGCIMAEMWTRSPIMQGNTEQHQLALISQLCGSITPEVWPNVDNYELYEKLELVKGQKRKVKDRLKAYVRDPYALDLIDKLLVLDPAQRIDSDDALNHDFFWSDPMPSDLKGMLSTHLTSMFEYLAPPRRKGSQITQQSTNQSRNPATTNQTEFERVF
inactive: [1] -0.103 | [2] 0.154 | [3] 0.015 | [4] 0.114 | [5] -0.093 | [6] -0.182 | [7] -0.031 | [8] -0.067 | [9] -0.055 | [10] 0.014

CHCHD1 (UniProt Q96BP2)
inactive: [1] 0.037 | [2] -0.017 | [3] -0.001 | [4] 0.082 | [5] -0.077 | [6] -0.198 | [7] -0.042 | [8] 0.161 | [9] -0.055 | [10] -0.193

COX5A (UniProt P20674)
inactive: [1] -0.1 | [2] 0.015 | [3] 0.054 | [4] -0.012 | [5] -0.13 | [6] -0.092 | [7] 0.067 | [8] 0.084 | [9] -0.108 | [10] 0.108

CSNK2B (UniProt P67870)
inactive: [1] 0.113 | [2] -0.006 | [3] -0.002 | [4] -0.026 | [5] -0.013 | [6] -0.196 | [7] -0.013 | [8] 0.028 | [9] 0.04 | [10] 0.079
